# Measurements as given in ChEMBL document CHEMBL3988442, “University of Dundee, Small-Polar-MMV Screening Library” (2021).
# The campaign covered roughly 48,000 compounds. About 13,000 (27%) showed an effect of 50% or more. The list shows a part of the results.
# Tested on: Wolbachia pipientis
# Assay: Anti-Wolbachia Cell-Based Screen
# Format: functional
# Set-up: scale not given: in the data most compounds retested in dose-response had high values
# Details: 5 µM
row,Compound,Percent Effect [%]
1,CCC1CN(C(=O)c2ncccc2O)CCC(=O)N1Cc1ccccc1 (centres undefined),-8.07
2,CN1CSC[C@H]1C(=O)N1CCC(CCc2ccccc2)CC1,-22.77
3,CCc1nn(C)c(Cl)c1CN1CCC2(C1)CN(C)C(=O)O2 (centres undefined),121.6
4,COc1ccc2c(c1)CN(Cc1ccco1)C(=O)CCN2,81.17
5,CCO[C@@H]1CO[C@@]2(CCCN(C(=O)c3ccc(OC)c(F)c3)C2)C1,-6.158
6,Cc1cc(C)n(CC2CN(CCc3ccncc3)CCO2)n1 (centres undefined),-8.109
7,O=S1(=O)C[C@@H]2[C@H](C1)N(Cc1ncc[nH]1)CCN2CC1CC1,-14.64
8,COc1ccccc1-n1c(CC(C)C)nnc1SCC(=O)O,-51.76
9,N#Cc1cccc(N2CCCC3(CN(C(=O)NC4CC4)CCO3)C2)c1 (centres undefined),4.321
10,O=C(O)C(F)(F)F.c1cnn(Cc2cn3c(n2)CN(Cc2nccs2)CC3)c1,25.66
11,O=C(N1CCOCC(O)C1)C1(c2ccc(Cl)cc2)CCC1 (centres undefined),-14.09
12,Cc1nccn1CCC1CCCCN1C(=O)c1ccc2nonc2c1 (centres undefined),1.487
13,Cc1nc(CN2CC[C@@H]3O[C@@H](C(=O)N4CCOCC4)C[C@@H]32)cs1.O=C(O)C(F)(F)F,95.13
14,COc1ccc(-c2cc(C[C@@H]3C[C@H](N(C)C)C3(C)C)no2)cc1,1.876
15,CC(=O)N(Cc1ccoc1)C1CCCCC1,5.985
16,Cc1noc(CN2CCCC(Cn3nc(C)nc3C)C2)n1 (centres undefined),104.9
17,Cc1nc(CN2C[C@@H]3CN(C(=O)c4ccoc4C)C[C@@H]3C2)cs1,104.4
18,c1cc2n(n1)CC(CNCc1ccc(OC3CCCCC3)nc1)CN2 (centres undefined),-3.239
19,N#Cc1ccnc(N2CCN(C3CCOC3=O)CC2)c1 (centres undefined),-3.021
20,CCc1nc(CN2CCOC(CN(CC)c3cccnn3)C2)cs1 (centres undefined),0.2652
21,Cc1ccc(N2C[C@H]3OCC[C@H]3[C@H](C(=O)NC3CCC3)C2)nn1,-15.47
22,CC(c1cc(F)ccc1F)N(C)CCS(=O)(=O)CCC(N)=O (centres undefined),-2.852
23,COC(=O)C(C)Sc1nnnn1C1CCOCC1 (centres undefined),-41.77
24,CC(C)NC(=O)NC(C)c1ccc(-c2ccncc2)cc1 (centres undefined),-5.821
25,O=C1CC2(CCN(C(=O)Cc3cc4c(cc3Cl)OCCO4)C2)C(=O)N1 (centres undefined),-1.867

row,Compound,Percent Effect [%]
1,CCOCC(=O)N1CC[C@H]2OCC[C@@H](c3nnc(C)o3)[C@H]2C1,13.01
2,CCCn1nccc1NC(=O)c1ccc(Cl)c(N2CCNC2=O)c1,-10.44
3,CC(Nc1nc2c(cnn2C)c(=O)[nH]1)c1ccc2c(c1)CCCC2 (centres undefined),4.227
4,CC(C)S(=O)(=O)N1CCOC(CCc2ccccc2)C1 (centres undefined),-8.11
5,Cc1nc(C)n(CC2CCCN2CC(=O)Nc2cc(C)on2)n1 (centres undefined),98.7
6,NC[C@H]1CC[C@H](C(NC(=O)CC2CCCCC2)c2ccccn2)CC1 (some centres undefined),140.5
7,COc1ncccc1NC(=O)N1CCC(CN2CCOCC2)CC1,40.61
8,COc1ccc(CCN2CCCC2Cn2nc(C)nc2C)cc1 (centres undefined),-8.655
9,CC(=O)Nc1ccc(CNC(=O)CNCc2snnc2C)cc1,-4.998
10,Cc1occc1C(=O)NCC1OCCc2cn(C)nc21.O=C(O)C(F)(F)F (centres undefined),115.2
11,Cc1ccc(N2CCN(c3ccccc3C)CC2C)nn1 (centres undefined),-2.059
12,CCN(CC)C1(Cc2cc(-c3ccccn3)on2)COC1,-7.749
13,CC[C@@H](NC(C)=O)C(=O)NCc1cccnc1Oc1ccccc1OC,5.567
14,CN(C(=O)CN1CCCc2cc(F)cc(F)c21)c1ccccc1,-11.45
15,O=C(N1CCCC1)C12CC(CN1Cc1nccs1)C2,-16.8
16,CCn1cc(Br)c(C(=O)NCc2cnn(C)c2)n1,103.9
17,Cc1cnn(CC2CCCN2C(=O)c2cc3ccccc3[nH]2)c1 (centres undefined),2.697
18,O=C(COCc1ccccc1)N1CCN(c2ccc(Cl)cn2)CC1,1.398
19,CCn1nc(C)c(CCN2CC3(CCOC3)CCC2=O)c1C (centres undefined),-24.96
20,Cc1n[nH]cc1CNc1ccc2c(c1)N(C(=O)OC(C)(C)C)CCC2,-11.3
21,O=C(NCCN1CCCCC1)c1nc2ccccc2c(=O)[nH]1,8.44
22,Cc1cc(C(=O)N2C[C@@H]3CN(S(C)(=O)=O)CCO[C@@H]3C2)c(C)o1,-7.965
23,O=C(O)C(F)(F)F.c1ccc(CCNCC2Cn3nncc3CO2)cc1 (centres undefined),-6.101
24,CC(C)N1[C@H](Cn2cncn2)C[C@@H]2CN(Cc3nccn3C)CC[C@@H]21.O=C(O)C(F)(F)F.O=C(O)C(F)(F)F.O=C(O)C(F)(F)F,2.762
25,Cc1occc1C(=O)Nc1cc(N2CCNC2=O)ccc1Cl,-16.86

row,Compound,Percent Effect [%]
1,CN(C)c1cc(CNC(=O)Nc2nncs2)ccn1,51.52
2,Cc1nn(C(C)C)c(C)c1S(=O)(=O)Nc1ccc(C(=O)O)cc1,-3.585
3,CCc1cnccc1C(=O)NC1CCN(Cc2ccccc2F)CC1,94.68
4,CC(C)c1nccn1C1CCCN(C(=O)c2cnc[nH]2)C1 (centres undefined),-3.09
5,CN(C)c1nccc(CNC(=O)NC(C)(C)C)n1,-4.369
6,CCC(C(=O)NC)N(c1cccc(C)c1)S(C)(=O)=O (centres undefined),11.36
7,COc1ncccc1CN1CCC2(CC1)CN(c1ccccn1)CCO2.O=C(O)C(F)(F)F.O=C(O)C(F)(F)F.O=C(O)C(F)(F)F,8.158
8,Cc1nc(-c2cc(F)c3c(c2)CC(CN)O3)c[nH]1 (centres undefined),4.344
9,Cc1nnc(CN2CCCC(c3cc(C(N)=O)[nH]n3)C2)o1 (centres undefined),-6.189
10,CC(C)CNC(=O)c1cc(Br)c2c(c1)OCCO2,-6.005
11,Cc1cc(F)cc2c(NCC(C)(C)C(N)=O)c(C#N)cnc12,-8.15
12,O=C(O)c1ccc(N2CCC(Oc3cccc(F)c3)CC2)nc1,7.42
13,CC1=N[C@@]2(CC[C@@H]3CN(Cc4cccc(Cl)c4)C[C@@H]32)C(=O)N1CC1CC1.O=C(O)C(F)(F)F,106.8
14,CC(=O)N1CCCN(CCCSc2ccccc2Cl)CC1,-4.168
15,Cc1nnc2n1CC(CNc1cnc3ccccc3n1)CC2 (centres undefined),0.6716
16,COCc1ccc(C(=O)N2CCN(CC(C)O)CC2)cc1 (centres undefined),108.5
17,N#Cc1ccc(CCC(=O)N2CCCC(n3cncn3)C2)cc1 (centres undefined),122.1
18,NCc1ccc(Oc2cccc(Cl)c2Cl)nc1,4.271
19,CC(=O)N1CCC(C(=O)N(CC(F)F)c2cccc(Cl)c2)CC1,3.709
20,Cc1ccc(C)c(C(NC(=O)C2CC2)c2cccnc2)c1 (centres undefined),-2.241
21,c1cc(-c2c[nH]c([C@@H]3COCCN3CC3CC3)n2)ccn1,-6.01
22,N#CCCCN1CCCC1Cc1ccccc1 (centres undefined),-5.887
23,COc1ncccc1NC(=O)NCC(O)c1ccc(F)cc1F (centres undefined),0.8108
24,CN1CCC(c2cc(CCO)ncn2)C1 (centres undefined),105.5
25,CCc1cnc(N2C[C@@H]3[C@@H](C(=O)NCC(C)C)CCS(=O)(=O)[C@@H]3C2)nc1,-5.453

row,Compound,Percent Effect [%]
1,CCN(CC(=O)NC(C)C)S(=O)(=O)N1CCC(C)C1 (centres undefined),1.094
2,COc1ccc(NC(=O)N2CCCC2c2ccncc2)cn1 (centres undefined),-8.379
3,Cc1cnc(C(=O)N2CCOCC2c2ccccc2)cn1 (centres undefined),87.18
4,CC(C)NC(=O)CNC(=O)c1csc(Cc2ccccc2F)n1,109.5
5,COc1ccc(-c2nc3c([nH]2)CCCNC3=O)cc1OC,96.66
6,CN(C)C(=O)CS(=O)(=O)Cc1cc(Cl)c2c(c1)OCCO2,128.9
7,COc1nn(C)cc1C(=O)N1CCC(c2nnc(-c3ccsc3)o2)CC1,120.9
8,O=S(=O)(Cc1ccccc1)c1nnc(N2CCCC2)s1,-13.72
9,Cc1cnn(CC2CCCN2C(=O)c2n[nH]c(=O)c3ccccc23)c1 (centres undefined),115
10,COc1c(C2CCCN2CC(=O)Nc2nc(C)cs2)c(C)nn1C (centres undefined),-2.535
11,CCCNC(=O)c1ccc2c(c1)C(=O)N(CC(C)C)C2=O,12.13
12,Cc1nc(C(=O)N2CCCC(c3nc(C(C)C)cs3)C2)c[nH]1 (centres undefined),27.35
13,CC(C)CCN1CCN(c2ncnc3nc(N)ccc23)CC1,6.537
14,CCC(CC)NC(=O)c1cccnc1-n1cccn1,10.93
15,Cc1ccc(C)c(NC(=O)C(C)N2CCCN(c3nccs3)CC2)c1 (centres undefined),18.26
16,Cc1nc(C)n(CC2CCCN(CCCOc3ccc(F)cc3)C2)n1 (centres undefined),86.71
17,COc1ccnc(N2CCN(Cc3ncc(-c4ccccc4)o3)CC2)n1,-5.442
18,CCOCCCNC(=O)C1(C)CCC(=O)N1c1ccccc1OC (centres undefined),128.9
19,O=C(c1ccno1)N1CCC2(CC1)C(=O)Nc1ccccc12,0.1339
20,Cc1ccc(N2CCCN(C(=O)C3CCCO3)CC2)nn1 (centres undefined),135.1
21,CC(C)c1n[nH]c(C(=O)Nc2ccccn2)c1Br,113.3
22,O=C(Cc1ccc2c(c1)OCCO2)N1CCCC(n2cccn2)C1 (centres undefined),7.45
23,CC(NC(=O)NCc1cccnc1N(C)C)c1ccc(F)cc1 (centres undefined),97.94
24,COc1ccc(-c2nc(CN3CCCC3Cn3cccn3)no2)cc1 (centres undefined),1.848
